Unmarked numbers belong to inactive results.

Chain of UniProt Q6YHK3 (Q6YHK3 whole entry): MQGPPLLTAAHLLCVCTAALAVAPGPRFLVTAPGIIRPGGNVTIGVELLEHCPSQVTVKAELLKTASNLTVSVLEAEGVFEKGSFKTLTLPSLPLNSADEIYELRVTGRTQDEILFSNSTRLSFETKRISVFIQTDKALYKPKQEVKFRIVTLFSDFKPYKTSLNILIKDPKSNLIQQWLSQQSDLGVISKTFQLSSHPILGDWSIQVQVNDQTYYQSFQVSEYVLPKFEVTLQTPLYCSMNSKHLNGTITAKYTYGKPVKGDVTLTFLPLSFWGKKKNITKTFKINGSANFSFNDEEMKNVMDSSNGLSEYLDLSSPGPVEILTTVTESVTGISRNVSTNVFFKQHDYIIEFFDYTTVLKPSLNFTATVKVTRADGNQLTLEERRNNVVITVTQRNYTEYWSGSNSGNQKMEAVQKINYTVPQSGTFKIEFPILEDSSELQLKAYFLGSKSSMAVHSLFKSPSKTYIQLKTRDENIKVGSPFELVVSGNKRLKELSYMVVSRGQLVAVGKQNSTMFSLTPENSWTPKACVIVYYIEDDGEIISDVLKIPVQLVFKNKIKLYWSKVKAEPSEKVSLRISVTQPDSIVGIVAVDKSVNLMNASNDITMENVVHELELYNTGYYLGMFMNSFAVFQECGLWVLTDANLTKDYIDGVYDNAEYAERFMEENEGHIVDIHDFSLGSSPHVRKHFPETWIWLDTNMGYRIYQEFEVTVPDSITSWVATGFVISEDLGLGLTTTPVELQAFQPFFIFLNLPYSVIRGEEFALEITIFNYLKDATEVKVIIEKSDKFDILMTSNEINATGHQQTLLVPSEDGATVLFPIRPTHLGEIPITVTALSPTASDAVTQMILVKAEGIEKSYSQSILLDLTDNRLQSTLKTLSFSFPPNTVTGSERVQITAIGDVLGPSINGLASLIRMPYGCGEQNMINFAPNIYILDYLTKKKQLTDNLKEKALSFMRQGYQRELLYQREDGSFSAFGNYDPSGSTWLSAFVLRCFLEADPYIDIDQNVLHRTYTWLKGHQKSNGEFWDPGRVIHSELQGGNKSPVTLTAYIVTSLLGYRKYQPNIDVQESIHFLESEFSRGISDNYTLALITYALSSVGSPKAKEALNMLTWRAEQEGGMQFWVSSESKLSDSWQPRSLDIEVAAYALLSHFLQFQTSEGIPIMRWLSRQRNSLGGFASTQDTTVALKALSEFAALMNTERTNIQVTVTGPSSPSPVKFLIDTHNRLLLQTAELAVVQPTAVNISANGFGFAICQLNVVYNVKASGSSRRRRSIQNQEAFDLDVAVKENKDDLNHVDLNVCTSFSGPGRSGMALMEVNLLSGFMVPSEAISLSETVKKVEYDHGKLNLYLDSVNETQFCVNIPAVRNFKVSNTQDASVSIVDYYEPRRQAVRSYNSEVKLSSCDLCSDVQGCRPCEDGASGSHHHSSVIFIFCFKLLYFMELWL
Chain of UniProt Q9HB71 (Q9HB71 whole entry): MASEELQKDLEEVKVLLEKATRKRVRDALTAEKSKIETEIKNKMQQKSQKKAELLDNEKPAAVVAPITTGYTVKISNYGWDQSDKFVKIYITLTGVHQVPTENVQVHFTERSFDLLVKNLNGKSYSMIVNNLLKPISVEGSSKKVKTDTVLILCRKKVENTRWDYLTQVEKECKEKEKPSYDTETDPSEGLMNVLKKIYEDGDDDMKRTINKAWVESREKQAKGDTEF
Chain of UniProt P26038 (P26038 whole entry): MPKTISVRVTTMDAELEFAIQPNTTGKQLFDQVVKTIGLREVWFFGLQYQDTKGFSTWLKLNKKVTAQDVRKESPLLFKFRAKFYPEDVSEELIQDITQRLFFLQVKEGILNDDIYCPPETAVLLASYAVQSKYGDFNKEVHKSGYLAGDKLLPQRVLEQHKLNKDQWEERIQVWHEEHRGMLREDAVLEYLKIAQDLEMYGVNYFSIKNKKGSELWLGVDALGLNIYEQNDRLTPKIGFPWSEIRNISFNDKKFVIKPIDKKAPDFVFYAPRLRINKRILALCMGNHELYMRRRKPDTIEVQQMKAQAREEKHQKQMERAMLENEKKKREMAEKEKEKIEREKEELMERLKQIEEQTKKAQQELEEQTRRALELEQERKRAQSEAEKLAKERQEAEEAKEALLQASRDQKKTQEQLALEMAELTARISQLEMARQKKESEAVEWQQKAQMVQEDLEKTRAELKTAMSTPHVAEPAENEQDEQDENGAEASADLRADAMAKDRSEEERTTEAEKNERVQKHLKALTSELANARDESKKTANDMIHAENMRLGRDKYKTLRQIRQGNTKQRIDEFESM
Chain of UniProt Q00839 (Q00839 whole entry): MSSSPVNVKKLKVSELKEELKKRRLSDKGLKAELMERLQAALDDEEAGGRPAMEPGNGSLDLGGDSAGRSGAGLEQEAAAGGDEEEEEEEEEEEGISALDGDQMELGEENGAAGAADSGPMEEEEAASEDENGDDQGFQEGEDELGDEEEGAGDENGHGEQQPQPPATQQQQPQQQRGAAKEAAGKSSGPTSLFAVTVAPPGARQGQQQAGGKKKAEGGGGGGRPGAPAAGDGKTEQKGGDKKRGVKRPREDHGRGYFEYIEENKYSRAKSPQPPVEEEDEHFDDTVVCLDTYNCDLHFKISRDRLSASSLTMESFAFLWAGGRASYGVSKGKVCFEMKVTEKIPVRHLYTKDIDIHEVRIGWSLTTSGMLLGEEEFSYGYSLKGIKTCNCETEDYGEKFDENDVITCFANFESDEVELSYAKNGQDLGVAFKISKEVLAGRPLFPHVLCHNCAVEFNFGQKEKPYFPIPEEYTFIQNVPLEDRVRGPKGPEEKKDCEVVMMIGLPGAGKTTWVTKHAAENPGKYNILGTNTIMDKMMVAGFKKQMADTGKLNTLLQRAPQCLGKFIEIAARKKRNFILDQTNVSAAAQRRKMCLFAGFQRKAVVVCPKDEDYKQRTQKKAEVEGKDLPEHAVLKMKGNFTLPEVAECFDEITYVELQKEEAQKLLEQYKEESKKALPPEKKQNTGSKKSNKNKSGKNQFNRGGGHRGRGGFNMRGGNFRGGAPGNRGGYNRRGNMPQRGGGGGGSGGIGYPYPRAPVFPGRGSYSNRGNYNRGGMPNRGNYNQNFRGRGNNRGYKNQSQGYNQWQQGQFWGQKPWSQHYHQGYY
Chain of UniProt Q8NC51 (Q8NC51 whole entry): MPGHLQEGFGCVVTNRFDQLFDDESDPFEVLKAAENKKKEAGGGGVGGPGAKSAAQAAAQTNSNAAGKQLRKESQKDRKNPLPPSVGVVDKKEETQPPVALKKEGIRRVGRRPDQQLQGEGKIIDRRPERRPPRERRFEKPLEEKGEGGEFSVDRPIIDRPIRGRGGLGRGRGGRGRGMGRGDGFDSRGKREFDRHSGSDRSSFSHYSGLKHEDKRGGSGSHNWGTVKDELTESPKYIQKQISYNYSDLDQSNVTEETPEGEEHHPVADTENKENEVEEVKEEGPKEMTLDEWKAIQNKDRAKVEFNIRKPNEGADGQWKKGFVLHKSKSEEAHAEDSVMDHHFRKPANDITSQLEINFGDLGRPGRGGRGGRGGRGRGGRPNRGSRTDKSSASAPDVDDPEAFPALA
Chain of UniProt P06396 (P06396 whole entry): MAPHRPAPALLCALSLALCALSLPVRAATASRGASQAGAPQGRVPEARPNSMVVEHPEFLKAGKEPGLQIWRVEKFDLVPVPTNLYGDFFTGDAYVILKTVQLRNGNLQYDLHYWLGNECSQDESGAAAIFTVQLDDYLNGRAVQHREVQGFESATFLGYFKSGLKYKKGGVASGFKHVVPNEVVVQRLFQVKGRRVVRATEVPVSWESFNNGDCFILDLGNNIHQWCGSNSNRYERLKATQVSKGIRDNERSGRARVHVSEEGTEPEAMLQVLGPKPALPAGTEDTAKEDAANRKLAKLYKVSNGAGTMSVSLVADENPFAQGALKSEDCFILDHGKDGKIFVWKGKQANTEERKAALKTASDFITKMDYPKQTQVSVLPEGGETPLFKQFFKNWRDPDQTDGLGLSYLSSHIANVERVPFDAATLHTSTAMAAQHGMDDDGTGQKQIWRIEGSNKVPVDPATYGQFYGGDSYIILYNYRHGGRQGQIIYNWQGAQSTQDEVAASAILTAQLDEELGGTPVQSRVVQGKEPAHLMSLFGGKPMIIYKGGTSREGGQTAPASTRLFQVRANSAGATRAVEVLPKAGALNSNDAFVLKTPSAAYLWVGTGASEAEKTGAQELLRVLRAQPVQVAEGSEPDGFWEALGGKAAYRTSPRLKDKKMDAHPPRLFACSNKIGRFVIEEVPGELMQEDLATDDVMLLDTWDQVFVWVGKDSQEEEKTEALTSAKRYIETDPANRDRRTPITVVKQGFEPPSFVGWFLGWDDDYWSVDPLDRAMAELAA
Chain of UniProt Q7Z3B1 (Q7Z3B1 whole entry, looked up): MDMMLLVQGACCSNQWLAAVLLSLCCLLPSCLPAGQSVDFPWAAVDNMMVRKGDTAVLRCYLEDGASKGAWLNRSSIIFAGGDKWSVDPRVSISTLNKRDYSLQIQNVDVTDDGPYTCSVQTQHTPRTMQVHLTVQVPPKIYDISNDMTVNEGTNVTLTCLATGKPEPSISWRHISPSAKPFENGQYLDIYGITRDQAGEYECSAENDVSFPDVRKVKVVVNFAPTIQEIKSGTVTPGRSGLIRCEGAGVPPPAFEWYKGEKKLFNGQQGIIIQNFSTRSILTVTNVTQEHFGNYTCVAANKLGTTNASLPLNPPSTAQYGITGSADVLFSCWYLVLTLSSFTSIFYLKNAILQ
Chain of UniProt P61421 (P61421 whole entry): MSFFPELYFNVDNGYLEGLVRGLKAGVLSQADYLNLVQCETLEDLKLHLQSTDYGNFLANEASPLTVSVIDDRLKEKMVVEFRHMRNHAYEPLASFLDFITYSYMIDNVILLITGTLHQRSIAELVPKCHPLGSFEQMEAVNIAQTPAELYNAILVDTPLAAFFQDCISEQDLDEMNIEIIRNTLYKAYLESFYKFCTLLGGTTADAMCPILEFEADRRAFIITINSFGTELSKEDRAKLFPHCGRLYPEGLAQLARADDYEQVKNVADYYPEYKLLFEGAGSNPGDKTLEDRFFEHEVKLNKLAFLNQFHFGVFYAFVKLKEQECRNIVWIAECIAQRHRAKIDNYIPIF

Compound in this experiment: C#CCNC(=O)CCSSCCC(=O)NCCc1ccc(C=O)c(C=O)c1
Put plainly: lysine labeling ratio R10:1 (500 µM / 50 µM probe), SILAC-ABPP in living cells; higher = lower intrinsic lysine reactivity toward the probe, active = 2 or less. The note with it: HeLa; probe concentrations 500 vs 50 µM. The procedure, abridged: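 SILAC light and heavy living HeLa cells in PBS at room temperature were labelled with 50 µM or 500 µM of an alkyne-tagged, disulfide-linked lysine probe, with forward and reverse label swaps. Mixed lysates were clicked to biotin-azide, trypsin-digested, captured on neutravidin, DTT-released, alkylated and analysed by LC-MS/MS on a TIMS-TOF Pro. R is the filtered median high-probe/low-probe MS1 peptide ratio per lysine, then the median across forward and reverse replicates. Ratios are capped at 20.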
For the target “RPL10A (lysine site: K196) (UniProt P62906)”, the “lysine labeling ratio R10:1” value is 2.81.

“ANPEP (lysine site: K923) (UniProt P15144)”: the “lysine labeling ratio R10:1” value is 2.33.

On to “RPL22 (lysine site: K107) (UniProt P35268)”, for which the “lysine labeling ratio R10:1” value is 2.29.

With “MSN (lysine site: K412) (UniProt P26038)”, the “lysine labeling ratio R10:1” value was 3.35.

As for “SERBP1 (lysine site: K122) (UniProt Q8NC51)”, the “lysine labeling ratio R10:1” value is 11.8.

Regarding UniProt Q92729 (lysine site: K388), the “lysine labeling ratio R10:1” value is 3.11.

Take “ATP6V0D1 (lysine site: K77) (UniProt P61421)”: the “lysine labeling ratio R10:1” value is 1.33 (active).

Regarding “SUB1 (lysine site: K80) (UniProt P53999)”, the “lysine labeling ratio R10:1” value was 1.69 (active).

“COL5A1 (lysine site: K605) (UniProt P20908)”: the “lysine labeling ratio R10:1” value was 2.05.

Turning to “HNRNPU (lysine site: K614) (UniProt Q00839)”, the “lysine labeling ratio R10:1” value is 2.36.

With “VPS35 (lysine site: K515) (UniProt Q96QK1)”, the “lysine labeling ratio R10:1” value is 1.25 (active).

For the target “GPRC5A (lysine site: K14) (UniProt Q8NFJ5)”, the “lysine labeling ratio R10:1” value was 6.52.

“STMN1 (lysine site: K119) (UniProt P16949)”: the “lysine labeling ratio R10:1” value was 1.62 (active).

In the case of “CD109 (lysine site: K567) (UniProt Q6YHK3)”, the “lysine labeling ratio R10:1” value is 3.37.

For the target “AGRN (lysine site: K1589) (UniProt O00468)”, the “lysine labeling ratio R10:1” value was 5.07.

Regarding “FKBP4 (lysine site: K274) (UniProt Q02790)”, the “lysine labeling ratio R10:1” value is 2.78.

Consider “CACYBP (lysine site: K220) (UniProt Q9HB71)”, for which the “lysine labeling ratio R10:1” value is 1.74 (active).

Consider “TCP1 (lysine site: K126) (UniProt P17987)”, for which the “lysine labeling ratio R10:1” value was 2.14.

Turning to “IGSF8 (lysine site: K194) (UniProt Q969P0)”, the “lysine labeling ratio R10:1” value was 1 (active).

Consider “CACYBP (lysine site: K223) (UniProt Q9HB71)”, for which the “lysine labeling ratio R10:1” value was 1.74 (active).

“EEF2 (lysine site: K42) (UniProt P13639)”: the “lysine labeling ratio R10:1” value is 1.82 (active).

On to “NEGR1 (lysine site: K231) (UniProt Q7Z3B1)”, for which the “lysine labeling ratio R10:1” value is 0.868 (active).

As for “FRAS1 (lysine site: K1628) (UniProt Q86XX4)”, the “lysine labeling ratio R10:1” value was 3.34.

On to “ROR2 (lysine site: K285) (UniProt Q01974)”, for which the “lysine labeling ratio R10:1” value was 3.36.

Regarding “EHD1 (lysine site: K220) (UniProt Q9H4M9)”, the “lysine labeling ratio R10:1” value is 4.05.

For UniProt Q9BTX1 (lysine site: K628), the “lysine labeling ratio R10:1” value is 5.32.

With “PFN1 (lysine site: K127) (UniProt P07737)”, the “lysine labeling ratio R10:1” value was 2.19.

For the target UniProt P50281 (lysine site: K337), the “lysine labeling ratio R10:1” value is 1.7 (active).

For the target “SPTAN1 (lysine site: K1334) (UniProt Q13813)”, the “lysine labeling ratio R10:1” value is 3.63.

Take “CD109 (lysine site: K1022) (UniProt Q6YHK3)”: the “lysine labeling ratio R10:1” value is 0.98 (active).

For the target “FAT4 (lysine site: K3828) (UniProt Q6V0I7)”, the “lysine labeling ratio R10:1” value is 5.8.

On to “GSN (lysine site: K245) (UniProt P06396)”, for which the “lysine labeling ratio R10:1” value is 4.08.

As to MSN (lysine site: K79) (UniProt P26038), the “lysine labeling ratio R10:1” value was 2.55.

As for “NCL (lysine site: K449) (UniProt P19338)”, the “lysine labeling ratio R10:1” value was 0.805 (active).

For the target UniProt Q9H336 (lysine site: K468), the “lysine labeling ratio R10:1” value was 1.33 (active).

In the case of “FAT4 (lysine site: K2570) (UniProt Q6V0I7)”, the “lysine labeling ratio R10:1” value is 3.02.

“PLXND1 (lysine site: K310) (UniProt Q9Y4D7)”: the “lysine labeling ratio R10:1” value was 3.11.

For the target UniProt P62244 (lysine site: K88), the “lysine labeling ratio R10:1” value is 1.79 (active).

With “ENO1 (lysine site: K126) (UniProt P06733)”, the “lysine labeling ratio R10:1” value was 3.29.

Regarding UniProt Q8WXI7 (lysine site: K13985), the “lysine labeling ratio R10:1” value was 7.69.
